# According to the supplement of paper PMC6555819:
# Key:
# Assay in all cases: PBM binding z-score (relative to random genomic background probes); higher = stronger binding; sequences stand for … in GC…GCGATTGACAGCGTAGAATGAAGG
# [1] = tested on: PPARg:RXRa DBDmut IVT, anti-RXR (DBD mutation: RXRa K156A/R161A, NR concentration 270 nM, RXRa partner concentration 90 nM)
# Outline: (§1)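 Each nuclear receptor dimer, without ligand, was incubated for 1 h on custom Agilent 4×180K protein-binding microarrays. Binding was detected with antibodies against each partner (one per run), and scanned fluorescence was regression-normalized. The binding z-scores are referenced to random human genomic background probes.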
# [2] = tested on: PPARg:RXRa IVT, anti-PPARg (NR concentration 270 nM, RXRa partner concentration 90 nM)
# Outline: as §1
# [3] = tested on: PPARg DBDmut:RXRa IVT, anti-PPARg (DBD mutation: PPARg1 K132A/R137A, NR concentration 270 nM, RXRa partner concentration 90 nM)
# Outline: as §1
# [4] = tested on: PPARg DBDmut IVT, anti-PPARg (DBD mutation: PPARg1 K132A/R137A, NR concentration 270 nM)
# Outline: as §1
# [5] = tested on: PPARg homodimer (NR concentration 180 nM)
# Outline: as §1
# [6] = tested on: PXR:RXRa (NR concentration 270 nM, RXRa partner concentration 90 nM)
# Outline: as §1
# [7] = tested on: PXR homodimer (NR concentration 270 nM)
# Outline: as §1
# [8] = tested on: RARa:RXR (NR concentration 270 nM, RXRa partner concentration 90 nM)
# Outline: as §1
# [9] = tested on: RARa homodimer (NR concentration 270 nM)
# Outline: as §1
# [10] = tested on: RARb:RXRa (NR concentration 270 nM, RXRa partner concentration 90 nM)
# Outline: as §1
# [11] = tested on: RARb homodimer (NR concentration 270 nM)
# Outline: as §1
# [12] = tested on: RARg:RXRa (NR concentration 270 nM, RXRa partner concentration 90 nM)
# Outline: as §1
# [13] = tested on: RARg homodimer (NR concentration 270 nM)
# Outline: as §1
# [14] = tested on: RXRa DBDmut IVT, anti-RXR (DBD mutation: RXRa K156A/R161A, NR concentration 90 nM)
# Outline: as §1
# [15] = tested on: RXRa homodimer (NR concentration 180 nM)
# Outline: as §1
# [16] = tested on: THRa:RXRa (NR concentration 90 nM, RXRa partner concentration 90 nM)
# Outline: as §1
# [17] = tested on: THRa homodimer (NR concentration 90 nM)
# Outline: as §1
# [18] = tested on: VDR homodimer (NR concentration 270 nM)
# Outline: as §1
Sequence,PBM binding z-score [1],PBM binding z-score [2],PBM binding z-score [3],PBM binding z-score [4],PBM binding z-score [5],PBM binding z-score [6],PBM binding z-score [7],PBM binding z-score [8],PBM binding z-score [9],PBM binding z-score [10],PBM binding z-score [11],PBM binding z-score [12],PBM binding z-score [13],PBM binding z-score [14],PBM binding z-score [15],PBM binding z-score [16],PBM binding z-score [17],PBM binding z-score [18]
GATACAGGGTCAAGGCCTGAGTACGCGTATTGAT,2.78,3.87,0.27,0.16,1.74,3.43,0.0722,3.99,0.47,4.4,3.54,5.4,5.41,2.19,5.69,3.37,0.931,2.52
TCTATTAGTTGATTAGGGCAACCGTAACAGCGGA,2.24,1.65,0.987,1.87,0.942,0.413,0.434,0.681,1.18,0.877,0.955,0.567,0.671,1.16,0.558,0.75,0.547,0.281
AGTCAAAGTTCATCGAGGTAACGTAAGATATGCT,0.275,3.44,1.15,1.15,2.53,5.38,9.82,3.97,0.864,5.07,4.15,5.57,6.25,4.45,4.87,3.97,1.19,5.6
CCCGACAGGTGAGAAGGTAACTCAGCCTCGATTA,0.828,0.811,-0.905,-0.776,0.497,-0.281,-0.233,-0.0407,0.0144,0.749,0.604,0.562,0.328,-0.142,0.298,0.229,0.474,-0.11
GCAACTGGGGCATCAGCAGGTTACCATAACTTAA,5.86,5.15,-0.129,0.0733,0.577,0.0192,-0.0956,0.138,-0.393,0.963,0.793,0.74,0.473,0.26,0.318,1.04,0.19,-0.0433
CAAACTAGGTCACAGAGCTCAAAGTCCGTGCGTA,8.61,8.86,3.69,1.2,1.74,1.81,-0.0569,2.68,0.446,4.13,3.35,4.37,4.81,1.38,3.73,3.25,1.11,0.62
CCTACTGGGCCAAAAAGGTCACTGATGCCGATAA,3.78,4.39,-0.138,-0.0876,3.8,4.22,1.16,4.59,1.29,4.15,4.56,4.77,4.86,0.0179,4.83,3.07,0.702,1.53
ATCGAAAGGTCGACGAGGTGAGTATCCACCGTTT,0.709,1.86,0.578,0.779,1.21,2.78,0.403,3.19,0.424,3.84,2.9,4.16,4.03,1.27,4.38,3.78,1.01,0.828
GCAACGAGGGCATTCGAGTTGATAGCATGGCGAT,1.69,1.13,-0.431,-0.39,-0.299,3.66,1.02,0.56,-0.554,1.69,0.663,0.926,1.45,3.01,0.65,3.31,-0.513,3.27
CGAACTAGGTCAGAACAGGACTGTGAAGGATGAT,7.08,7.13,0.747,0.194,0.61,0.118,-0.184,0.787,0.123,2.71,1.6,2.33,2.99,0.646,1.19,1.97,-0.0804,-0.341
ATCTCTAGGTTAGACTCAGTTCAGTGAAGAACGC,3.38,2.14,1.55,1.36,1.63,2.69,2.69,1.13,2.42,1.53,1.37,1.4,1.14,1,0.687,1.52,1.21,2.48
CATACAGGGTCAGCTAGGACAGAGTAGGGACGGC,1.2,2.23,0.778,0.0196,0.881,2.07,0.128,3,0.439,4.04,3.14,4.21,4.66,1.58,3.74,3.54,1.31,1.19
GCTATTAGTTGAAAGCGCAACCGAATGATTCTCG,0.316,-0.176,-0.265,-0.6,0.252,-0.405,-0.357,-0.564,-0.0512,-0.343,-0.696,-0.258,-0.0474,0.445,-0.166,-0.508,-0.515,-0.738
CGAACTAGGTCAGAATAGGACAGTGAAGGATGAT,6.67,6.96,2.83,1.87,0.535,0.652,0.356,1.01,0.988,2.73,2.16,2.58,3.36,0.702,1.3,2.77,0.0202,-0.245
CCGACTGGGGCATAAGGTTACCATAAGCCAGCCC,2.93,3.01,-0.979,-1.34,0.447,0.164,-0.32,1.11,-0.464,1.66,1.69,1.62,1.17,-0.574,1.13,2.01,1.13,-0.0146
GATACAGGGTCAGCTAGGGGCCAGAGTATGGAAA,1.75,2.41,-0.163,-0.667,3.15,2.94,-0.0214,4.97,0.262,4.22,3.52,6.94,4.94,1.25,4.43,3.62,0.639,0.774
